# Measured values as given in the supplement of paper PMC3334620.
# In all, about 33,000 sequences were measured (“E-score (-0.5 to 0.5)”: median about -0.021, highest 2% from about 0.32 on). For the sample, the highest values were picked, then their nearest neighbours and some sequences at random.
# Target: T1, Zap1 (UniProt P47043)
# T1 sequence: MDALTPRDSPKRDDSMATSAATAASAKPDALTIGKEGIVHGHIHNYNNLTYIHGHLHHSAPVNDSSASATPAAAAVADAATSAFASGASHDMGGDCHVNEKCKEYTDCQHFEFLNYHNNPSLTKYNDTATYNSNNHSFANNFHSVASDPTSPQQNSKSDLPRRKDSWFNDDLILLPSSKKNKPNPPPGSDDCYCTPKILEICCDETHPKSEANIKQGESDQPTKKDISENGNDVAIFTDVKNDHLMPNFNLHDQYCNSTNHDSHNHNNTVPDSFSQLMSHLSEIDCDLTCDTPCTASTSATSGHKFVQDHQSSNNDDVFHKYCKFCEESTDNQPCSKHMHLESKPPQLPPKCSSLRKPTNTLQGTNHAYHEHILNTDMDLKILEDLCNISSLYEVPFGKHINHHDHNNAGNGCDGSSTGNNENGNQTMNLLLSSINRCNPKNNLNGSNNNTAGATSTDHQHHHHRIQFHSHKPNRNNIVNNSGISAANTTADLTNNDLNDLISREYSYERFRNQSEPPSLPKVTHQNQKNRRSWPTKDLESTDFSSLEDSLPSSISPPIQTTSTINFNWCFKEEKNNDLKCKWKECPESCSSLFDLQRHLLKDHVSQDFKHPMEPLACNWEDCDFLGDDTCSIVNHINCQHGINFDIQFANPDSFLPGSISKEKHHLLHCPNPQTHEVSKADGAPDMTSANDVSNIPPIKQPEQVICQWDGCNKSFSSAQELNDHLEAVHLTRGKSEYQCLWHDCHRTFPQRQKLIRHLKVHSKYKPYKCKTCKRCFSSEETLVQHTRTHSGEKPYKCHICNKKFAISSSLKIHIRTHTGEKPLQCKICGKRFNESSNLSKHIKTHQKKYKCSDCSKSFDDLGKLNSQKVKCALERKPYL
# Experiment: PBM E-score (8-mer binding enrichment) (E-score (-0.5 to 0.5)); higher = stronger / more preferred TF binding
# Conditions: protein concentration: 200 nM; construct: GST-full length
# Protocol: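 Universal 'all 10-mer' protein binding microarrays (Agilent AMADID 015681) probed with GST-tagged S. cerevisiae TFs (full-length or DBD) made by in vitro transcription/translation (PURExpress), about 100-200 nM. Bound TF was detected with fluorescent anti-GST. Each ungapped 8-mer (which stands for itself and its reverse complement) is scored by the PBM enrichment score (E-score), a modified Wilcoxon-Mann-Whitney statistic from -0.5 to +0.5, computed with the Universal PBM Analysis Suite. Scale: above 0.35 generally sequence-specific binding.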
row,Sequence,PBM E-score
1,ACCAGGGG,-0.0398
2,GCTTCCGA,-0.0201
3,CGATGCCG,-0.11
4,CGACGCTC,0.0879
5,AACCTAAA,0.356
6,CATGCTGG,-0.0654
7,ACCCTAGT,0.411
8,GTGGGGTA,0.368
9,TCGGTTAA,0.274
10,ATATAACC,0.456
11,AGGAAACC,0.272
12,CCTTAACC,0.438
13,AACCTTTG,0.377
14,TATGTGGA,-0.0214
15,CGGGTTGC,0.18
16,GATAAACC,0.21
17,AGCTTGGG,-0.06
18,AGCGATGG,-0.195
19,GCCGCAAC,0.218
20,GACCCCTC,0.138
21,AGCCTTTC,-0.185
22,AGATATCT,0.0317
23,CAGGGTCA,0.417
24,CGATACCC,0.275
25,ACCCTCGC,0.267

row,Sequence,PBM E-score
1,AAGCAATG,0.0748
2,AACCTTTC,0.324
3,CCCTAACC,0.33
4,AACAACCA,0.319
5,GGTTATTA,0.438
6,TGTGTTAA,0.0894
7,TATTAGAA,0.159
8,CCCCTGAG,-0.0275
9,CAACCTTA,0.286
10,CAAGTGCG,-0.0607
11,CGAGCGAA,-0.162
12,AGTGCCCG,-0.203
13,AACAGATG,-0.00675
14,ACCTAGGT,0.26
15,GGTTACGA,0.465
16,TACCTCCA,0.303
17,AATAACAC,0.107
18,GAATAAGC,-0.182
19,AGCTGGCG,-0.283
20,CACCCTGA,0.162
21,AAATGGAG,-0.132
22,CAAGGTCC,0.151
23,CCCTTAAC,0.0959
24,ACCCTCAA,0.361
25,GCCGAGGC,-0.0423

row,Sequence,PBM E-score
1,ACCGTAAC,0.331
2,CAGTACCG,0.104
3,AAGTAACC,0.393
4,GGGTAGTA,0.219
5,CCCATCTA,-0.0762
6,AGCGACGC,-0.162
7,ACCAGTTA,0.206
8,ATGGTCAA,0.245
9,AATGACGT,-0.0682
10,GGTTTTAC,0.108
11,ACCTTGGA,0.195
12,GGCCTTAA,0.319
13,CACCTCGA,0.215
14,ACGATCGT,0.0702
15,AGGGTAGG,0.32
16,CAAGGTTC,0.0224
17,GTTATTTA,0.325
18,AAAGGTCT,0.238
19,AAGGGGGT,-0.271
20,GCCACCCA,-0.0281
21,CGGACCCA,0.195
22,GCAGTTAC,0.109
23,CTTATTTA,0.0152
24,ATGGTACC,0.392
25,ACACAAGG,0.132

row,Sequence,PBM E-score
1,AGGTACCT,0.443
2,CCCCACGC,-0.0232
3,TAAGCGCA,-0.0722
4,AGACTGAC,-0.202
5,AGCACCCT,0.317
6,CAATAACA,0.0373
7,GCAGGTCA,0.194
8,GTTACAAC,0.291
9,AGCATCTA,-0.248
10,GCTTAACC,0.327
11,AGTCATTA,-0.17
12,CAGAAGCC,-0.173
13,GGGGGTTA,0.0334
14,ATATCCTG,0.103
15,ATCGGTTC,0.0913
16,CCTAACCC,0.264
17,ACCGGTTA,0.372
18,GAGCGCCA,-0.291
19,CTGGGTCA,0.143
20,GATACCCA,0.184
21,GGTTACAC,0.403
22,ACTGCTAG,-0.269
23,CAGGCGAC,-0.117
24,CCCCTGTA,0.02
25,CGCTCTCC,-0.119

row,Sequence,PBM E-score
1,ACCCCCTC,-0.0959
2,GGTTAGTA,0.325
3,CGAAGCAG,-0.165
4,CCGCCCGG,0.0274
5,CGGTACCC,0.414
6,AGCATTTG,-0.00877
7,ACACCAGT,-0.0248
8,TCACGCAA,0.0552
9,GTCGCGAA,-0.0334
10,AAAAACTT,0.0552
11,CACCAGTG,-0.0732
12,ACCTATAC,0.249
13,CCCAAGAC,-0.045
14,AACCTCTT,0.397
15,AAGTTCAG,-0.0476
16,TACCACAA,0.359
17,ATGTTATG,0.158
18,CCTCAGAA,-0.0154
19,ACCCCAAG,0.311
20,GAGGTAAA,0.199
21,CGGCTCGA,-0.172
22,CTGACCCC,0.12
23,GAGGTTGC,0.238
24,TCCTTAAA,0.15
25,AATAACGC,-0.0593

row,Sequence,PBM E-score
1,CCTGACCG,0.0354
2,GGGTTACA,0.468
3,AGGTGACG,0.182
4,GGGTCAGA,0.0808
5,AGGGTATC,0.364
6,ACCCGTAC,0.0183
7,AGGTTGCC,0.088
8,CACGGTTC,-0.13
9,AAGGTTTA,0.226
10,AAAAGGTG,0.173
11,ACTTTAGA,0.0114
12,CAGTTACC,0.208
13,AGGTCAGA,0.149
14,GGTCATAA,0.379
15,GACCCTAA,0.433
16,GCAGGTTA,0.335
17,CCGATCGG,0.13
18,CGGGTCCC,-0.116
19,GTTCTTAA,0.0134
20,AACCTACG,0.123
21,ACAACCGA,0.234
22,AGTAATAT,0.178
23,CTAGGTTA,0.42
24,CAGGTTGG,0.0671
25,AATATCCT,0.00302

row,Sequence,PBM E-score
1,CTCGCGAC,0.0966
2,ACCTTTTC,0.254
3,CCCTCGAG,0.159
4,GGGTTACC,0.463
5,ACCCTAAC,0.414
6,TAGGTTAA,0.319
7,GACCAGTA,0.0618
8,TAGCCTAA,-0.0154
9,CGGGTCAG,0.28
10,AAATAGCT,-0.141
11,TCCTCACA,0.0409
12,AGTGGTTA,0.434
13,CTATAATC,-0.017
14,ACGTGACC,0.249
15,AGGTAGTG,0.268
16,GTGCGCCA,-0.175
17,AACTACCA,0.179
18,ACGTGAGC,-0.116
19,CAGCGCAG,-0.221
20,AAACCGGA,0.00487
21,ACGGGTAC,0.231
22,ATGGGTCC,0.263
